Screens deposited in PubChem BioAssay by SRMLSC.
Abs 340nm – compound absorbs light at 340 nm; compound absorbance at 340 nm, fold over control; fold change at 10 µM; 65,000 tested, under 10 active; AID 708;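 active means at 10 µM dose, initial 340 nm absorbance at least 2 fold that of control wells; inactive means change under 2 fold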;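 further: initial absorbance extrapolated from kinetic A340 decline of NADH oxidation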
DPM-DC inhibit – blocks S. pneumoniae diphosphomevalonate decarboxylase. 65,000 compounds, 0.49% hits. calls only at 10 µM. purified DPM-DC, PK/LDH coupled NADH fluorescence;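 active means the 320 compounds with the highest percent inhibition in the single-dose primary screen, excluding strongly autofluorescent ones, cut at about 32% in these data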;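 further: kinetic rate of NADH fluorescence loss reporting ADP formed by the decarboxylase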
PMK inhibit – S. pneumoniae PMK inhibition. purified PMK, PK/LDH-coupled NADH absorbance 340 nm. 65,000 compounds, 0.49% hits. inhibition, % at 10 µM. AID 539;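 active means top-ranked compounds by inhibition in the single 10 µM screen, taking a fixed number of the strongest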;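 further: 0% = full reaction with DMSO carrier and 100% = background rate without enzyme reaction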
NADH coupling – inhibition of NAD/NADH coupling enzymes, library profiling. coupled PK/LDH NADH assays, four targets. AID 774. 65,000 compounds, 0.02% hits. IC50, µM (series often up to 10 µM), for inactives: at the top dose inhibition;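 active means single-dose screening hits from any of four coupled enzyme assays that gave an IC50 when retested across doses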;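 further: the DPM-DC format reads NADH fluorescence rather than 340 nm absorbance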
MK inhibit – blocks S. pneumoniae mevalonate kinase; purified MK, PK/LDH-coupled NADH absorbance 340 nm; inhibition, % at 10 µM; 65,000 compounds, 0.48% hits; AID 555;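 active means ranked among the strongest by inhibition in the single 10 µM screen, a fixed top-ranked set picked for dose follow-up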
Fluor 339 460 – intrinsic fluorescence of library compounds, ex339/em460 – biochemical, MLSMR library, data from DPM-DC assay, artefact control, profiling panel. compound autofluorescence, ex339/em460 nm, NADH buffer; hits give high values; 1 = no-compound wells, NADH background. fluorescence fold increase at 10 µM. 65,000 compounds, 5.5% hits;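 active means at 10 µM, mean starting fluorescence two-fold or more over control wells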;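 further: signal is the first read of a kinetic run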
Starred values were filed as active, the others as inactive; i = inactive; x = not tested or not shown; + = active, no number. Most compounds without a hit are left out; they make up all but 6.5% or so of the library.

SMILES	Abs 340nm	DPM-DC inhibit	PMK inhibit	NADH coupling	MK inhibit	Fluor 339 460
Cc1nc2oc3c(NCc4ccccc4)ncnc3c2c2c1COC(C)(C)C2	1	i	0	9%	7	2.5*
CCOC(=O)c1nnn(-c2nonc2N)c1CN(C)Cc1ccccc1	1	i	0	4%	13	1.1
COC(=O)CSc1nc(C2CC2)cc(C(F)(F)F)c1C#N	0.99	i	16	7%	0	1.1
CCC(c1nnnn1Cc1ccc(F)cc1)N(CCCO)Cc1cc2cc3c(cc2[nH]c1=O)OCO3 (configuration not stated)	1.1	i	8	5%	1	2.2*
O=C(Nc1nc2nc(-c3ccccc3)cc(-c3ccccc3)n2n1)c1ccco1	1.1	x	0	5%	9	4*
CCc1nc(SCc2ccc(C(=O)OC)o2)c2c(=O)n(C)c(=O)n(C)c2n1	1	i	5	2%	2	1.1
Cc1cc(N2CCOCC2)n2nc(C)c(-c3ccccc3)c2n1	1.1	i	17	9%	9	1.1
Cc1ccc2nc(-c3cccc(-c4nc5ccc(C)cc5o4)n3)oc2c1	1.1	i	24	10%	0	2.1*
COc1ccc(-c2c3c(=O)n(C)c(=O)n(C)c3cn2Cc2ccccn2)cc1	1.1	i	7	4%	4	1.3
CC(C)Sc1nc(NCc2ccco2)c2c3c(sc2n1)COC(C)(C)C3	1.1	x	0	3%	5	2*
COc1cc2[nH]c3c(N4CCC(C(N)=O)CC4)ncnc3c2cc1OC	1	i	19	12%	3	2.8*
Cc1ccc(S(=O)(=O)N2CCCC(C(=O)NCC3COCCO3)C2)cc1 (configuration not stated)	1	i	1	1%	3	1.1
Cc1cc(OC(=O)CNC(=O)OC(C)(C)C)c2c(C)cc(=O)oc2c1	1	i	11	15%	12	0.96
O=C(CNCC1CCCO1)N1CCCc2ccccc21 (configuration not stated)	1	i	0	5%	14	1.1
COc1ccc(OC)c(C(=O)CSc2nnc(-c3ccc(OC)c(OC)c3)o2)c1	1	i	0	5%	6	2*
Cc1ccc(-c2nc3ccccc3o2)cc1NC(=O)c1ccc2c(c1)OCO2	1	i	6	6%	8	1.8
O=S(=O)(NC1CC1)c1ccc(S(=O)(=O)N2CCCC3(CCCCC3)C2)cc1	1.1	i	0	0%	0	1.1
COc1ccc(OC)c(N=c2oc3cc(O)ccc3cc2C(N)=O)c1	1.1	x	4	7%	9	3.3*
CCN(CC)C(=O)C1CCN(Cc2ccc(Br)cc2)CC1	1.1	i	6	8%	0	2.7*
N#Cc1nc(COc2cccc(Cl)c2)oc1N1CCCC1	1	i	0	1%	4	1.1
Cc1cccc(Cc2c(C)nc3c(C(=O)NCc4ccco4)cnn3c2C)c1	1	i	13	7%	1	3.9*
Clc1ccc(C2=Nn3c(nnc3-c3n[nH]c4c3CCC4)SC2)cc1Cl	1	i	4	2%	3	1.1
CC(C)Cn1c(=O)c2c(nc3n2CCCN3CCc2ccccc2)n(C)c1=O	1	i	0	0%	0	1.1
CC(C)(CC(=O)N1CCN(c2ccc(Cl)cc2)CC1)CC1=NS(=O)(=O)c2ccccc2N1	1	i	1	3%	7	1.2
COC(=O)c1ccc(COc2ccc3c(C)c(C)c(=O)oc3c2)o1	1.1	x	8	7%	6	2.2*
SMILES	Abs 340nm	DPM-DC inhibit	PMK inhibit	NADH coupling	MK inhibit	Fluor 339 460
CCOC(=O)N1CCN(C(=O)C2CCN(S(=O)(=O)N3CCCC3)CC2)CC1	1	i	26*	9%	0	1.1
CCOC(=O)c1c(NC(=O)c2cccs2)sc(C)c1CC	1.1	x	0	2%	4	2.2*
CCc1c(-c2ccccc2)nc2nc(C)c(C)nn12	1.1	x	0	3%	5	2.1*
CCCc1nc(NCc2ccco2)c(C#N)c2c1COC(C)(C)C2	1	i	0	5%	8	1.9
Cc1ccccc1CN1CCN(CC(=O)NCc2ccc3c(c2)OCO3)C1=O	0.97	i	17	6%	0	1.1
CC(C)n1c(=N)c(C(=O)NCCc2ccccc2)cc2c(=O)n3ccccc3nc21	1	x	3	2%	1	5.1*
O=C(O)CCS(=O)(=O)Cc1ccccc1F	1	i	27*	9%	1	1.1
O=C(NCc1ccco1)C(c1cccs1)N(C(=O)C1COc2ccccc2O1)c1cccc(O)c1 (configuration not stated)	1	i	7	2%	0	1.1
Cc1ccc(C(=O)N2CCCC(c3nc4c(nnn4Cc4ccccc4)c(=O)[nH]3)C2)cc1 (configuration not stated)	1.1	i	8	3%	5	1.1
Cc1nn(C)c(C)c1CN(C)C(=O)c1cc2nc(-c3ccco3)cc(C(F)(F)F)n2n1	1.1	i	14	8%	1	2.5*
O=C(NC1CCCCC1)N(CCN1CCOCC1)Cc1cc2cc3c(cc2[nH]c1=O)OCCO3	1.1	x	10	10%	9	4.4*
COc1ccc2nc(NCc3ccccc3)[nH]c2c1	1	i	10	6%	9	1.1
Cc1cc(=O)[nH]c2c(C)c(Cl)ccc12	1	i	9	7%	6	1.1
N#Cc1nc(-c2ccco2)oc1NCCCn1ccnc1	1.1	x	16	16%	16	4*
COc1cccc(OC)c1C(=O)N1CCN(Cc2ccccc2C)CC1	1	i	0	17%	48*	0.85
CCCc1nnc(NC(=O)CCC(=O)N2CCCCC2CC)s1 (configuration not stated)	0.99	i	0	1%	4	1.1
C/C=C(\C)CN1CCN(c2cc(C)ccc2C)CC1	1.1	i	0	12%	36	1.1
Cc1ccc(S(=O)(=O)n2nc(-c3ccc(Cl)cc3)nc2NCc2ccco2)cc1	1	i	1	0%	0	1.2
COc1ccc(C(O)Cn2c(=N)n(CCCN(C)C)c3ccccc32)cc1 (configuration not stated)	1	+	8	8%	0	0.99
N#Cc1nc(-c2cccs2)oc1NCCN1CCOCC1	1.1	x	7	4%	0	2.4*
N#Cc1c2c(c(NCCN3CCOCC3)n3c1nc1ccccc13)CCCC2	0.99	i	21	9%	5	1.8
CN(C)c1ccc(-c2nnc(-c3ccc(S(=O)(=O)C(F)F)cc3)o2)cc1	1.1	i	10	7%	8	1.4
CC(C)CNC(=O)c1c(N)n(/N=C/c2ccccn2)c2nc3ccccc3nc12	1	i	2	4%	7	1.1
Cc1csc(SCCn2c(N3CCN(c4ccccc4)CC3)nc3c2c(=O)[nH]c(=O)n3C)n1	1	i	7	6%	10	1.1
COc1ccc(S(=O)(=O)N(Cc2cc3ccc(OC)cc3[nH]c2=O)CC2COCCO2)cc1 (configuration not stated)	1.1	i	5	11%	2	2.3*
